Data from PubChem BioAssay AID2108 (National Center for Advancing Translational Sciences (NCATS), 2009).
Results filed as inconclusive are left out. Activity calls are given as the source filed them. The call rests on the fitted dose curve; in most records, active means well fitted curve in the direction sought with a large enough effect; inconclusive means small, poorly fitted or top-dose-only effect, or effect the other way, or another doubt; inactive means no such curve, though single readings can be large or run the other way.

target: Alpha-galactosidase A (Homo sapiens) (UniProt P06280); test: Confirmation of Inhibitors of Human alpha-Galactosidase Using Spleen Homogenate; details: alpha-galactosidase enzyme activity; series mostly up to 56.2 µM; activity change: at the top concentration; further: 0% is about no effect
Sequence (P06280 32-429 limits assumed): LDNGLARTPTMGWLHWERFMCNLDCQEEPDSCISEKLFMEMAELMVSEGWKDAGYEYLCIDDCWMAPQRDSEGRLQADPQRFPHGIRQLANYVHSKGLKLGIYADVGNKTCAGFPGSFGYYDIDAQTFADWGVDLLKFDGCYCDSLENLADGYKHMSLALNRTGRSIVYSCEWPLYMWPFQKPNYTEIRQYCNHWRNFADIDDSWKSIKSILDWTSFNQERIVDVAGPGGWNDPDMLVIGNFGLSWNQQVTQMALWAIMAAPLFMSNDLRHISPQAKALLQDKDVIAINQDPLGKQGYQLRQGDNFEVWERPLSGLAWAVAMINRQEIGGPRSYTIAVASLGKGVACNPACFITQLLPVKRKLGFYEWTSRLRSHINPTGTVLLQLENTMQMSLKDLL
How it was run: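 AC50 values come from Hill-equation fits of normalised 4-methylumbelliferone fluorescence (365/440 nm, read after NaOH/glycine stop). Enzyme source: spleen homogenate; substrate 1 mM final; pH 5.0 citrate buffer; 40 min at 37C; compound titration 0.5 nM–58 uM.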

Activity change, inactive:
COc1ccc(C(=O)N2CCN(c3ccc([N+](=O)[O-])c(NCCc4ccc(OC)c(OC)c4)c3)CC2)cc1 8.32%, CN(CCO)S(=O)(=O)c1ccc2c(c1)C(=NN)c1cc(S(=O)(=O)N(C)CCO)ccc1-2 3.16%, CCc1sc(-c2cc3ccc(O)cc3oc2=O)nc1-c1ccc(C)cc1 23.7%, O=S(=O)(c1ccccc1)N1CCNCC1 12.7%, CCCCN1C[C@H](O)[C@@H](O)[C@H](O)[C@H]1CO -5.54%, OCCN1CC(O)C(O)C(O)C1CO (centres undefined) -3.46%, CCS(=O)(=O)N1Cc2ccccc2CC1C(=O)Nc1ccc(NC(C)=O)cc1 (centres undefined) -1.12% [at 23.6 µM], COc1ccccc1N1CCN(C(c2cccs2)C(C)NC(=O)c2cccs2)CC1 (centres undefined) 0.409% [at 23.6 µM], O=C1c2ccccc2NC(c2cccnc2)N1c1ccccc1F (centres undefined) 10.3% [at 23.6 µM], Nc1cccc(S(=O)(=O)N2CCOCC2)c1 10.9%, CC1CCc2c(nc3ncnn3c2N2CCN(c3ccccc3F)CC2)C1 (centres undefined) 1.27% [at 23.6 µM], COc1ccc2cc(C#N)c(=O)oc2c1 -0.469%, COc1ccc(S(=O)(=O)N2CCOCC2)cc1 0.0857%, CCCn1c(=O)c2c(C(F)(F)F)cc(-c3cccs3)nc2n(CCC)c1=O 19.4%, Cc1ccc(N=Nc2c(N)nn(-c3ccccc3)c2N)cc1 9.02%, COc1ccc(/C=C/c2nnc(NC(=O)CSc3ccccc3)s2)cc1 8.53%, O=c1oc2ccc(Cl)cc2cc1-c1nc2c(s1)CCc1ccccc1-2 5.46%, N#Cc1c(-c2ccccc2)nc(SCc2nc(N)nc(N3CCCCC3)n2)[nH]c1=O 6.63%, Nc1c(NCCN2CCCCC2)c2ccccc2oc1=O -3.82%
